Hits are enriched below; roughly 3.3% of the tested compounds scored in any of these assays.
KinaseGlo FLuc = Counterscreen for Luciferase (Kinase-Glo TM) Inhibition; Luciferin 4-monooxygenase (Photuris pensylvanica), Q27757; Kinase-Glo luciferase, ATP luminescence, 8 min; Potency, µM (titrated, usually from 38.3 µM), for the others: top-dose activity change, negative = inhibition, most hits filed as inhibitors; 0.28% of 200,000 active; AID 1379, 2008; note: nearly all actives have a fitted effect of over 60% in size
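Light output from Kinase-Glo luciferase with luciferin and 10 uM ATP in 50 mM imidazole pH 7.2, KCl, MgCl2, Tween 20, BSA; compound pin-delivered, 8-min ambient incubation, then luminescence read.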
Tau fluor cs = Counterscreen qHTS for Inhibitors of Tau Fibril Formation, Fluorescence Polarization. AID 1463, 2008. Potency, µM (series often up to 57.7 µM), for the others: at the top dose activity change, negative = decrease. 0.93% of 280,000 active. tau K18 P301L Alexa594 fluorescence, heparin fibrillization; note: nearly all actives have a fitted effect of over 55% in size
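Human K18 P301L tau (15 uM unlabeled plus 0.24 uM Alexa 594-labeled, final) in 100 mM sodium acetate pH 7 was mixed with compound and 20 uM heparin and incubated 6 hr at 37 C.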
Tau FP inhib = qHTS for Inhibitors of Tau Fibril Formation, Fluorescence Polarization; Microtubule-associated protein tau (Homo sapiens), P10636; K18 P301L tau heparin fibrillization, Alexa594 FP, 6 h; Potency, µM (top dose mostly 57.7 µM), for inactives: at the top dose activity, negative = inhibition, actives largely listed as inhibitors; 0.39% of 280,000 active; AID 1468, 2008; note: nearly all actives have a fitted effect of over 55% in size
Target sequence (P10636 561-689 P618L limits assumed): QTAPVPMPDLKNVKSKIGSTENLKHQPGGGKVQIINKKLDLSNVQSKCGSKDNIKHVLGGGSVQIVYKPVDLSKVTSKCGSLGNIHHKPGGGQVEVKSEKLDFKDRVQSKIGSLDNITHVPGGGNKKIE
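Quantitative HTS format: compounds meet 15 uM recombinant K18 P301L tau and Alexa 594-tau tracer in 100 mM sodium acetate pH 7; 20 uM heparin triggers fibrillization at 37 C over 6 hr; FP gives the signal.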
Tau ThT inhib = qHTS for Inhibitors of Tau Fibril Formation, Thioflavin T Binding | 2.1% of 270,000 active | Microtubule-associated protein tau (Homo sapiens), P10636 | recombinant tau K18 P301L (four-repeat tau fragment), heparin-induced fibrillization, ThT fluorescence | Potency, µM (doses to about 57.4 µM), for inactives: top-dose activity, negative = inhibition, most hits filed as inhibitors; note: nearly all actives have a fitted effect of over 55% in size
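Heparin-induced (20 uM) aggregation of recombinant human K18 P301L tau, 15 uM unlabeled with 0.24 uM labeled, pH 7 acetate buffer, 6 hr at 37 C with compound. Fibrils quantified by 30 uM ThT fluorescence after 1 hr ambient incubation.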
NPSR antagonist = qHTS Assay for Antagonists of the Neuropeptide S Receptor: cAMP Signal Transduction | CHO-NPSR cells, cAMP TR-FRET, antagonist mode | Potency, µM (titrated, usually from 38.3 µM), inactives show top-dose activity change, negative = inhibition, most hits filed as inhibitors | 1% of 220,000 active; note: nearly all actives have a fitted effect of over 50% in size
Target sequence (Q6W5P4 whole entry, looked up): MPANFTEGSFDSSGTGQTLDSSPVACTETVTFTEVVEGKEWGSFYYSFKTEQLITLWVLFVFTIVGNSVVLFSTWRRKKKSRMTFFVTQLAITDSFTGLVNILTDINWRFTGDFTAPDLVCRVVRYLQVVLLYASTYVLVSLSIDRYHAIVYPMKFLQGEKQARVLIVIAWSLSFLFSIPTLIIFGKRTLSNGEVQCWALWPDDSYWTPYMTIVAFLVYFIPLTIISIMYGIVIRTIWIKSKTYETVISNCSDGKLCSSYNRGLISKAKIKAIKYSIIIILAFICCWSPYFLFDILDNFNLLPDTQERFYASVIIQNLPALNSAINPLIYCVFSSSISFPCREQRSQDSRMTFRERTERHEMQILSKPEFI
Numbers without * were called inactive; u = inconclusive; x = no result given; [ ] = remark or other dose. Calls come from the whole dose curve; as a rule, active = well fitted curve in the direction sought with a large enough effect; inconclusive = small, poorly fitted or top-dose-only effect, or another doubt; inactive = no such curve, though single readings can be large; an effect the other way counts as inactive or inconclusive. % is set by controls: 0 for no effect and ±100 for the full control effect; potency is the fitted concentration of half-maximal effect.

SMILES	KinaseGlo FLuc	Tau fluor cs	Tau FP inhib	Tau ThT inhib	NPSR antagonist
O=C(/C=C/c1ccc2c(c1)OCCCO2)c1ccc2ccccc2c1O	-2.1%	u	-0.4%	3.16µM*	-14.7%
Cc1cc(C)cc(-n2c(C)cc(/C=C3\C(=N)N4N=C(CC(C)C)SC4=NC3=O)c2C)c1	1.1%	-14.7%	7.3%	u	u
O=C1C(Cl)=C(Nc2ccccc2O)C(=O)N1CCc1ccccc1	3.1%	u	u	10µM*	-14.7%
NC1=NC[C@H](Cc2ccc(O)cc2)N1CC1CCCCC1	x	9.9%	-1.4%	4.6%	2.9%
CC1=NN(C(N)=S)C(=O)C1N=Nc1ccc(O)cc1 (stereo unspecified)	-2.0%	-17.3%	-9.6%	12.6µM*	32.1%
O=[N+]([O-])c1cccc(-c2csc(Nc3ccccc3)n2)c1	4.4%	25.1µM*[quencher]	13.1%	u	58.8%
Oc1c(Cl)cc(Cl)cc1C=Nc1ccc2c(c1)OCCO2	-14.4%	-19.4%	-13.7%	15.8µM*	-14.6%[46.1 µM]
O=C(Nc1ccc(OCc2cc(=O)n3c4c(sc3n2)CCCC4)cc1)c1ccc(F)cc1	x	-6.0%	2.7%	u	x
Cc1cc(C)c2c(=O)n(CC(=O)NCCCN3CCN(c4ccccc4F)CC3)sc2n1	11.2µM*	-24.4%	u	14.1µM*	28.2%[46.1 µM]
Fc1cccc2sc(Nc3nc4cc5c(cc4s3)OCCO5)nc12	-3.2%	14.1µM*[quencher]	-4.9%	u	-34.7%
COc1cc2c(C#N)c(N3CCCCC3)nc(N)c2c(N)n1	9.9%	u	9.2%	u	-8.3%[46.1 µM]
CCOc1ccc(NC(=O)Cc2ccc(-n3c(C)nc4cccnc43)cc2)cc1	x	-18.5%	3.4%	-12.5%	x
COc1cccc(-c2cnc(NCc3cc(Cl)ccc3O)n2C)c1	11.7%	20µM*[quencher]	15.2%	u	-30.7%[46.1 µM]
O=C(NC1CCCC1)c1sc(=S)n2c1[nH]c(=O)c1ccccc12	-0.8%	u	11.5%	15.8µM*	10.6%[46.1 µM]
Cc1cc([N+](=O)[O-])c2c(c1C)C1C=CCC1C(c1ccccn1)N2 (stereo unspecified)	-7.9%	u	u	15.8µM*	-22.2%
COc1cc(/C=C(\C#N)c2nc3c(s2)CCCC3)ccc1O	-6.8%	14.1µM*[quencher]	4.2%	11.2µM*	u
O=[N+]([O-])c1ccc(O)c(C=Nc2ccc3nc(-c4ccccc4)[nH]c3c2)c1	-11.7%	-28.6%	10.8%	u	-19.7%
COc1ccc(C(=O)c2ccc(O)cc2)c(O)c1O	-0.1%	u	u	u	x
O=C(CSc1ccc(-c2ccccn2)nn1)c1ccc([N+](=O)[O-])cc1	-2.0%	-27.6%	2.4%	15.8µM*	-0.9%
Cc1cccc(CNc2cc(-c3ccoc3)ncn2)c1	-2.6%	-28.8%	u	17.8µM*	x
Cc1cccc(NC2=C(C#N)C(=O)NC3(CCCC3)S2)c1	x	-0.2%	u	u	-0.4%
O=c1[nH]c(/C=C\c2cccs2)nc(O)c1[N+](=O)[O-]	4.5%	-6.7%	-4.6%	2.5%	-14.3%
COc1ccccc1-c1nc2c(c(SCC(=O)Nc3ccccc3F)n1)Cc1c(CO)cnc(C)c1O2	x	-5.4%	-15.0%	-0.4%	x
CCOC(=O)C1(C)C=C(Nc2ccc(O)cc2)C(=O)N1c1ccc(O)cc1 (stereo unspecified)	1.9%	u	28.2µM*	14.1µM*	-4.4%
O=C(NCc1ccccc1)c1onc(CSc2ccccc2)c1C(=O)NCC1CC1	x	-17.9%	-2.3%	-0.1%	-39.4%
SMILES	KinaseGlo FLuc	Tau fluor cs	Tau FP inhib	Tau ThT inhib	NPSR antagonist
CCOc1ccc2nc(N3CCCCCC3)sc2c1	-4.0%	-16.2%	13.9%	u	-26.4%[46.1 µM]
CN(C)c1ccc(NC(=O)Nc2csc3ccccc23)cc1	x	7.08µM*[quencher]	-13.3%	3.55µM*	50.7%
COc1cccc(CNC(=O)C2CCN(Cc3cc4ccccc4n3Cc3ccccc3)CC2)c1OC	x	-5.6%	-2.4%	4.1%	x
CC(=O)c1c(C)[nH]c(C2=NNC(=NCc3ccccc3)SC2)c1C	1.7%	-28.6%	1.4%	u	-32.0%
Cc1ccc(/C=N/NC(=O)c2cccc(S(=O)(=O)Nc3ccccc3Cl)c2)o1	-2.6%	-16.4%	5.1%	-12.4%	-27.4%
COc1cccc(Nc2nc(-c3sc(N)nc3C)cs2)c1	0.0%	14.1µM*[quencher]	-5.7%	11.2µM*	-17.7%[46.1 µM]
CC[n+]1c(/C=C/c2ccc(N(C)C)cc2)ccc2ccccc21	8.91µM*	-7.4%	5.3%	3.2%	5.01µM*
CCc1nnc(NC(=O)c2sc3nc4cc(C)ccc4cc3c2N)s1	-4.2%	u	-5.4%	2µM*	-29.9%[46.1 µM]
O=C1c2cccc3c([N+](=O)[O-])ccc(c23)C(=O)N1c1ccccn1	-5.8%	-4.1%	-1.6%	-0.6%	u
Cc1c(C(=O)Nc2ccccc2Br)oc2ccc(S(=O)(=O)N3CCCCCC3)cc12	x	-8.8%	-1.8%	-8.4%	x
COc1ccc(-c2n[nH]c(C)c2-c2cnn(-c3ccccc3)c2)c(O)c1C	10.1%	12.6µM*[quencher]	u	u	u
OC[C@@H]1[C@@H](c2ccccc2)C(c2ccc(F)cc2)=NN1c1ccccc1	1.9%[39.9 µM]	10µM*[quencher]	u	u	x
O=C(NC1=C(Nc2ccc(Cl)cc2)C(=O)c2ccccc2C1=O)c1ccccc1	-10.9%	u	-12.8%	17.8µM*	-5.9%
Cc1ccc(-c2[nH]c3ccccc3c2SCCNC(=O)c2cc3ccccc3oc2=O)cc1	4.4%	8.91µM*[quencher]	-9.0%	u	-19.7%
N=C1/C(=C\c2ccc(-c3cc(Cl)cc(Cl)c3)o2)C(=O)N=C2SC=C(c3ccccc3)N12	1.1%	-24.9%	5.2%	3.98µM*	19.6%
O=C(NCc1ccc(F)cc1)c1cc2n(n1)CCCN(Cc1ccc(F)cc1)C2=O	x	-6.4%	-5.9%	-2.4%	x
CN(Cc1cc(Br)cc(Br)c1O)Cc1c(O)ccc2ccccc12	-7.4%[7.66 µM]	x	x	x	x
CC1CC1c1ccc(/C=C(\C#N)C(=O)Nc2cc(Cl)ccc2Cl)o1 (stereo unspecified)	-4.4%	-11.2%	-10.7%	-8.3%	-0.1%
CCOC(=O)c1c(S(=O)(=O)N2CCC(C(=O)NCc3cccc(OC)c3)CC2)c(C)n(C)c1C	x	-10.4%	3.4%	1.3%	x
CCOc1ccc(NC(=O)c2nc(S(=O)(=O)Cc3ccccc3F)ncc2Cl)cc1	x	4.3%	1.5%	u	x
CCOCCCNC(=O)c1ccc(-n2c(-c3ccccc3)cc3c2CCCC3)cc1	x	u	-6.1%	u	x
O=C1/C(=C/c2cccs2)SC(=S)N1NS(=O)(=O)c1ccccc1	x	-20.8%	-10.1%	17.8µM*	50.7%
O=c1cc(-c2ccccc2O)oc2c(O)c(O)ccc12	-4.2%	u	12.6µM*	11.2µM*	x
